Peg3 promoter – Peg3 promoter-driven luciferase inhibitors, primary screen, cell-based, HeLa, luciferase luminescence | HeLa PEG-Prom luciferase reporter, overnight | inhibition, % at 20 µM | actives 1.7% (n = 360,000);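 active means inhibition of at least 50% at 20 µM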
HIF-2a inh – HIF-2a reporter inhibitors, primary screen, luminescence, 786-0 RCC cells; AID 624352, 2012; actives 0.72% (n = 360,000); 786-0 RCC cells HIF-2a reporter, luciferase luminescence, overnight; inhibition, % at 18.8 µM;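 active means inhibition of the luminescence signal of 40% or more relative to plate controls, in a single-dose primary screen at 18.75 µM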
CF NFkB inh – inhibitors of PAF-induced NF-kB signaling, primary screen, cell-based, GFP fluorescence, uHTS | KKLEB NF-kB-GFP reporter, GFP fluorescence overnight | inhibition, % at 5 µM | actives 0.86% (n = 360,000) | AID 588850, 2011;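 active means at least 50% inhibition at 5 µM, scaled per plate between neutral and stimulator controls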;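 further: PAF is a Pseudomonas aeruginosa culture filtrate used as stimulus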
KKLEB tox – cytotoxicity in KKLEB CF airway cells, primary screen, cytotoxicity control for CF NF-kB inhibitor project, cell-based, uHTS, fluorescence assay plates. KKLEB CF airway cells viability, ATPlite luminescence, overnight; stronger effect = lower value; cells stimulated with P. aeruginosa culture filtrate. actives 0.36% (n = 360,000). activity change (cytotoxicity), % at 5 µM;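 active means corrected activity change at or below -50% at 5 µM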
B2AR ag – beta2AR agonists driving receptor internalization, primary screen, cell-based, FAP fluorogen, flow cytometry; Beta-2 adrenergic receptor (Homo sapiens), P07550; Am2.2-beta2AR cells; response, % (concentration not given with the values); actives 0.43% (n = 340,000);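 active means response above a set limit, near 3 SD of response in nonfluorescent compounds, cut at about 42% in these data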
Target sequence (P07550 whole entry, looked up): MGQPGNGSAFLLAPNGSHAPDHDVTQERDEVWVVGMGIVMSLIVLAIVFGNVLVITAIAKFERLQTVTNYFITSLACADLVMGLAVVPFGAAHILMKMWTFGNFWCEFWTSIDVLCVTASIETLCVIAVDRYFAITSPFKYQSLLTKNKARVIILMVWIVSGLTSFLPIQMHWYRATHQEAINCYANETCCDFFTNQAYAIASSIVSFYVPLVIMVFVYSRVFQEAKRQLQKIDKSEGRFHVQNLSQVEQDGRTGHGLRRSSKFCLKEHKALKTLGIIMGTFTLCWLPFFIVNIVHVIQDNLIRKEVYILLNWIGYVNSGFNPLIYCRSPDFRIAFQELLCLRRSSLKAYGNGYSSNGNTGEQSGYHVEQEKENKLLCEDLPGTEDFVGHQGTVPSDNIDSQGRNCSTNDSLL
MITF TRPM1 inh – inhibitors of MITF-dependent TRPM1 promoter reporter, primary screen, cell-based, SK-MEL-5, single point, luciferase; SK-MEL-5 TRPM1 promoter luciferase, 24 h; inhibition, % at 12.5 µM; actives 0.83% (n = 330,000);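 active means mean inhibition across replicates of 60% or more, whatever share of single replicates reaches that level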
CF NFkB conf – inhibitors of PAF-induced NF-kB signaling, retest, confirmation, cell-based, GFP fluorescence, single concentration | KKLEB CF airway cells, overnight | shares compounds with CF NFkB inh | AID 602472, 2012 | inhibition, % at 5 µM | actives 64% (n = 1,300); in the data active means inhibition above about 40%;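 further: stimulus PAF is a Pseudomonas aeruginosa filtrate and not platelet activating factor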
Mdm2 MdmX conf – retested Mdm2-MdmX interaction blockers, confirmation, cell-based, luminescence, single concentration, set 2; shares compounds with HIF-2a inh; SaOS-2 split-luciferase Mdm2/MdmX complementation; inhibition, % at 8 µM; actives 99% (n = 740);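 active means mean inhibition of the luminescence signal across two replicates at or above 26 percent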
HIF-2a conf – HIF-2a reporter inhibitor retest, confirmation, luminescence, 786-0 RCC cells; shares compounds with HIF-2a inh; HIF-2a luciferase reporter luminescence, overnight; inhibition, % at 18.8 µM; actives 56% (n = 1,800); AID 651580, 2012;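 active means mean inhibition across four replicates of at least 40 percent at the single tested concentration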
HIF-1a counter – HIF-1a luciferase reporter signal reduction – MiaPaCa-2 cells, single concentration, counter-screen for HIF-2a inhibitor project, confirmation; AID 651589, 2012; actives 72% (n = 1,800); shares compounds with HIF-2a inh; inhibition, % at 18.8 µM; MiaPaCa-2 HIF-1a luciferase reporter, desferoxamine, overnight;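 active means mean inhibition of the reporter signal across four replicates at the single tested dose of 50% or more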
Each line names hits and unclear results; the compound was inactive in the other large screens (follow-up assays come after a bar, where shown). Rows were chosen to be rich in hits. Some 2.8% of all compounds tested hit in one or more screens of this group.

O=C(Nc1c(Cl)ccc2nsnc12)c1ccc([N+](=O)[O-])o1	Peg3 promoter 89.7, HIF-2a inh 60.4, CF NFkB inh 86.8, MITF TRPM1 inh 89.2 | CF NFkB conf inactive | HIF-2a conf inactive | HIF-1a counter 99.9
COCCN1Cc2cccc(C(=O)Nc3cccc(-c4nc5ccccc5[nH]4)c3)c2C1=O	CF NFkB inh 57 | CF NFkB conf 68
CCOC(=O)Nc1ccc2c(c1)N(C(=O)CCN(CC)CC)c1ccccc1S2=O (stereo not drawn)	Peg3 promoter 58, CF NFkB inh 91 | CF NFkB conf 43
CCOC(=O)C1=CCN(S(=O)(=O)c2ccccc2C)C1c1ccc(Cl)c(Cl)c1 (stereo not drawn)	none (no result: B2AR ag, MITF TRPM1 inh)
Cc1ccc(NC(=O)C2(C)CCN2C(=O)Cc2ccc(C(C)(C)C)cc2)cc1C (stereo not drawn)	none (no result: B2AR ag, MITF TRPM1 inh)
O=C(c1ccc(S(=O)(=O)c2cccc(Cl)c2)c([N+](=O)[O-])c1)N1CCN(c2ccccn2)CC1	Peg3 promoter 52.6, HIF-2a inh 40.2, CF NFkB inh 86.1 | CF NFkB conf inactive | Mdm2 MdmX conf 95.7 | HIF-2a conf inactive | HIF-1a counter 85.0
CCOC(=O)Nc1ccc2c(c1)N(C(=O)CCN(CC)CC)c1ccccc1CC2	none
N/C(=C\C(=O)c1cc(Cl)ccc1O)C(Cl)(Cl)Cl	CF NFkB inh 54 | CF NFkB conf inactive | Mdm2 MdmX conf 103
O=C(NC1CCCC1)C1C(c2ccccc2)=Nc2ccccc2N1C(=O)c1cc(Cl)cc(Cl)c1 (stereo not drawn)	none (no result: Peg3 promoter, CF NFkB inh, KKLEB tox, B2AR ag, MITF TRPM1 inh)
Cc1ccc2nc(C(F)(F)F)c(C#N)c(N)c2c1	Peg3 promoter 101, CF NFkB inh 83 | CF NFkB conf 100
CCCCN(C(=O)c1ccc(N2CCCC2=O)cc1)c1c(N)n(Cc2ccccc2)c(=O)[nH]c1=O	CF NFkB inh 58.2 | CF NFkB conf inactive
CCCCCCCCC[n+]1cccc2c3ccccc3ccc21	Peg3 promoter 113.5, MITF TRPM1 inh 93.1 | Mdm2 MdmX conf 101.0
CCN1CCN(c2ccc(S(=O)(=O)N3CCCCC3)cc2NC(=O)/C=C/c2ccc(OC)c(OC)c2)CC1	none
CCOc1ccc(C(=O)c2ccccc2C(=O)O)cc1OCC	none
COc1cc2c(c(OC)c1OC)-c1ccc(SC)c(=O)cc1C(NC(=O)C(F)(F)F)CC2 (stereo not drawn)	CF NFkB inh 56.2 | CF NFkB conf 83.8
Cc1c(Cl)cccc1N=C1SCCN1C(=O)CN1C(=O)NC2(CCCC2)C1=O	CF NFkB inh 53 | CF NFkB conf 40
Cc1ccccc1-c1nc(S(=O)(=O)c2ccccc2)c(NCCN2CCOCC2)o1	none (no result: B2AR ag, MITF TRPM1 inh)
COc1ccccc1C(=O)O/N=C(\N)c1ccccn1	none
C=C1C(=O)O[C@@H]2[C@H]1CC[C@H](C)[C@]1(O)CCC(=O)[C@@]21C	CF NFkB inh 54 | CF NFkB conf 78
N/C(=N\OC(=O)c1ccc(Cl)c(Cl)c1)c1ccccn1	none
OCC1CCCN(c2ncnc3scc(-c4ccccc4)c23)C1 (stereo not drawn)	CF NFkB inh 50.2 | CF NFkB conf 40.2
CCc1nc2c(OCCOc3ccc(F)cc3)cccn2c1N(C)C(=O)c1cccs1	none (no result: B2AR ag, MITF TRPM1 inh)
COc1ccc(CN2C(=O)CN(S(C)(=O)=O)CC2(C)C(=O)Nc2ccc3c(c2)OCCO3)cc1OC (stereo not drawn)	none (no result: Peg3 promoter, CF NFkB inh, KKLEB tox, B2AR ag, MITF TRPM1 inh)
Oc1ccc(CCNc2ncnc3ccc(Cl)cc23)cc1	CF NFkB inh 70 | CF NFkB conf 89
CCOC(=O)c1c(C)[nH]c(C(=O)OCC(=O)Nc2cc(Cl)ccc2OC)c1C	none
Cc1ncc(CO)c2c1Oc1nc(-c3ccccc3)nc(SCC(=O)N3CCCCC3)c1C2	Peg3 promoter 64, CF NFkB inh 85 | CF NFkB conf inactive
O=C(NCCCSc1ccccc1)c1cc(Cl)ccc1O	CF NFkB inh 58 | CF NFkB conf 76
CC(C)C(=O)N1CCN(c2ccc(NC(=O)c3ccc([N+](=O)[O-])o3)cc2Cl)CC1	Peg3 promoter 108.8, HIF-2a inh 91.1, CF NFkB inh 69.3, MITF TRPM1 inh 85.2 | CF NFkB conf inactive | HIF-2a conf 80.1 | HIF-1a counter 99.3
CCCCN(C=O)c1c(CC)nc2ccc(C(=O)N3CCN(C(=O)c4ccco4)CC3)cn12	none (no result: B2AR ag, MITF TRPM1 inh)
O=C(c1cc(-c2ccccc2)nc2ccccc12)N1N=C(C(F)F)CC1(O)C(F)F (stereo not drawn)	none
O=C(COC(=O)c1cnccn1)NCc1ccccc1Cl	none (no result: B2AR ag, MITF TRPM1 inh)
O=C(CN(c1cccc(C(F)(F)F)c1)S(=O)(=O)c1ccc(Cl)c([N+](=O)[O-])c1)NCc1ccccc1	none
CCCCCCCCN1C(=O)[C@H](CC(=O)NCCCOC)C[C@@]2(C(=O)OCC)CCCC=C12	none (no result: Peg3 promoter, CF NFkB inh, KKLEB tox, B2AR ag, MITF TRPM1 inh)
COc1cccc(NC(=O)Nc2nnc(CC(=O)Nc3ccccc3)s2)c1	CF NFkB inh 57 | CF NFkB conf 72
Cc1ccc(NC(=O)c2cc([N+](=O)[O-])ccc2N2CCOCC2)cc1S(=O)(=O)N1CCOCC1	none
O=C1CSC(=S)N1c1cccnc1	none
COc1ccc(NC(=O)CCS(=O)(=O)c2ccccc2Cl)cc1S(=O)(=O)Nc1ccc(Cl)cc1	HIF-2a inh 44 | HIF-2a conf inactive | HIF-1a counter 68
COc1ccc([N+](=O)[O-])c(C=CC(=O)c2ccccn2)c1	Peg3 promoter 101, CF NFkB inh 91 (no result: B2AR ag, MITF TRPM1 inh) | CF NFkB conf inactive
OC(c1ccccc1)c1nc(-c2csc3ccccc23)cs1 (stereo not drawn)	none (no result: B2AR ag, MITF TRPM1 inh)
COC(=O)[C@]12CCCCC=C1N(CCC1=CCCCC1)C(=O)[C@H](CC(=O)N1CCCC1)C2	none (no result: Peg3 promoter, CF NFkB inh, KKLEB tox, B2AR ag, MITF TRPM1 inh)
O=C(C[C@H]1C[C@@H]2c3cc(NC(=O)Nc4ccccc4F)ccc3O[C@@H]2[C@H](CO)O1)NCc1ccccn1	none (no result: B2AR ag, MITF TRPM1 inh)
Cc1cc(C)c2nc(C(F)(F)F)c(C#N)c(N)c2c1	Peg3 promoter 72.6, CF NFkB inh 70.2 | CF NFkB conf 92.3 | Mdm2 MdmX conf 83.2
O=C(OC1CCOC1=O)c1ccccc1C(=O)c1ccc(Cl)c([N+](=O)[O-])c1 (stereo not drawn)	CF NFkB inh 71.9 | CF NFkB conf 51.5
CC(=O)OC1CCC2(C)C(CCC3C4CC=C(C(C)=O)C4(C)OC(=O)CC32)C1 (stereo not drawn)	Peg3 promoter 111.2, HIF-2a inh 65.6, CF NFkB inh 95.7 (no result: B2AR ag, MITF TRPM1 inh) | CF NFkB conf 101.0 | HIF-2a conf 62.2 | HIF-1a counter 105.0

Screening data (PubChem)
